According to PubChem BioAssay (Tox21):
Where “and” joins values, the source holds several entries; their conditions need not be identical. Equal entries are not always repeated. Inconclusive results are not listed. More than one record can exist for a structure, and the calls need not agree. Calls of active or inactive are those of the source. Unless noted, calls follow the shape of the dose curve; as a rule, active = well fitted curve in the direction sought with a large enough effect in the repeat runs; inconclusive = weak or mixed curves; inactive = no such curve, though single readings can be large; an effect the other way counts as inactive or inconclusive.

Experiments:
[1] = qHTS assay to identify small molecule antagonists of the retinoid-related orphan receptor gamma (ROR-gamma) signaling pathway - cell viability counter screen (AID 1159520); also: nearly all actives have a fitted effect of over 50% in size; also: potency is read from the fitted curve at half-maximal effect; as to activity, negative = cytotoxicity: % is scaled to controls: 0 for no effect and ±100 for the full control effect
Procedure, shortened: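 Tet-on ROR gamma CHO cells (1,000/well) were plated 4 hr, given compounds in DMSO for 2 hr at 37 C, then induced with 1 uM final doxycycline for 16 hr. Viability was read as ATP by CellTiter-Glo luminescence after 30 min.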

[2] = biological target: Nuclear receptor ROR-gamma (Homo sapiens) (UniProt P51449); assay: qHTS assay to identify small molecule antagonists of the retinoid-related orphan receptor gamma (ROR-gamma) signaling pathway (AID 1159521; also: nearly all actives have a fitted effect of over 50% in size; also: potency is read from the fitted curve at half-maximal effect;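 as to activity change, negative = inhibition: CHO cells with doxycycline inducible ROR-gamma driving an RORE luciferase reporter; top concentration of the series differs between compounds; % is scaled to controls: 0 for no effect and ±100 for the full control effect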)
Procedure, shortened: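 RORγ antagonism is scored from reduced reporter luminescence in Tet-on CHO cells. Induction used 1 uM final doxycycline hyclate for 16 h at 37 C, following a 2 h compound exposure.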

[3] = qHTS assay to identify small molecule agonists of the AP-1 signaling pathway - cell viability counter screen (AID 1159525; calls by dose curve; also: nearly all actives have a fitted effect of over 55% in size; also: potency is read from the fitted curve at half-maximal effect)
Procedure, shortened: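 ME-180 AP-1-bla, 2500 cells/well, Opti-MEM + 0.5% dialyzed FBS; overnight 37 °C; cpd 15-pt titration, 5 h 37 °C; CellTiter-Glo 30 min RT; luminescence read; normalised to TOAB and DMSO controls.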

[4] = qHTS assay to identify small molecule agonists of the AP-1 signaling pathway (AID 1159526; calls by dose curve; also: % is scaled to controls: 0 for no effect and ±100 for the full control effect)
[5] = biological target: Retinoic acid receptor RXR-alpha (Homo sapiens) (UniProt P19793); assay: qHTS assay to identify small molecule agonists of the RXR signaling pathway (AID 1159527; calls by dose curve; also: nearly all actives have a fitted effect of over 35% in size; also: potency is read from the fitted curve at half-maximal effect; as to activation: % is scaled to controls: 0 for no effect and ±100 for the full control effect)
Retinoic acid receptor RXR-alpha (Homo sapiens), sequence (P19793 whole entry, looked up): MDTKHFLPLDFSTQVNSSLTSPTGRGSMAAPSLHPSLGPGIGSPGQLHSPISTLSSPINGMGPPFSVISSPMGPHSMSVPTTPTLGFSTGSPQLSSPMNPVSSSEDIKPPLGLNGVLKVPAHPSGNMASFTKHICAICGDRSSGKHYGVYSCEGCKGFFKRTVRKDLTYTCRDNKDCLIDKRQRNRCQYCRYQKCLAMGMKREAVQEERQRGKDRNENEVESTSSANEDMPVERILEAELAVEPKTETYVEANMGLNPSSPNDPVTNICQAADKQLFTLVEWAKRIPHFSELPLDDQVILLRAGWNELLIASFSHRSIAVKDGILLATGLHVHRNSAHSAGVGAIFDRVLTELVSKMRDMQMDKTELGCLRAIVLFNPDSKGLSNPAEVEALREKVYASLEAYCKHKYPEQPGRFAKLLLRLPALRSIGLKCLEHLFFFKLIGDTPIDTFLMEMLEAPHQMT
Procedure, shortened: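 qHTS of the Tox21 10K library in GeneBLAzer RXR-alpha HEK 293T cells carrying a beta-lactamase reporter […]; 16 hr treatment, 9-cis retinoic acid as agonist control, FRET read-out.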

[6] = qHTS assay to identify small molecule agonists of the RXR signaling pathway - cell viability counter screen (AID 1159529); also: nearly all actives have a fitted effect of over 50% in size; also: potency is read from the fitted curve at half-maximal effect
Procedure, shortened: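 Cell viability is measured by CellTiter-Glo luminescence, 30 min at room temperature, in wells already read for beta-lactamase. Engineered HEK 293T cells (RXR-alpha-UAS-bla) are dosed 16 hr at 37 C. Tetraoctyl ammonium bromide serves as positive control.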

[7] = qHTS assay to identify small molecule antagonists of the retinoid acid receptor (RAR) signaling pathway - cell viability counter screen (AID 1159551); also: % is scaled to controls: 0 for no effect and ±100 for the full control effect; nearly all actives have a fitted effect of over 35% in size
Procedure, shortened: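 Cytotoxicity counter screen in C3RL4 cells: 6 h compound exposure with 1 uM retinol (final), viability from cellular ATP by luminescence.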

[8] = qHTS assay to identify small molecule antagonists of the vitamin D receptor (VDR) signaling pathway - cell viability counter screen (AID 743225); also: nearly all actives have a fitted effect of over 50% in size; also: potency is read from the fitted curve at half-maximal effect
Procedure, shortened: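 Cells (VDR-UAS-bla HEK 293T) are plated, rested 4 h at 37C, dosed with compound and 3 nM final 1-alpha,25-dihydroxy vitamin D3, and incubated 16 h. Viability is taken from CellTiter-Glo luminescence in the reporter wells.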

C=CC(=O)OCCN(CC)CC
inactive: Potency [1] | Potency [2] | Potency [3] | Potency [4] | Potency [5] | Potency [6] | Potency [7]

CCCCCCCC(C)=O
inactive: Potency [1] | Potency [2] | Potency [3] | Potency [4] | Potency [5] | Potency [6] | Potency [7]

c1cc[nH]c1
inactive: Potency [1] | Potency [2] | Potency [3] | Potency [4] | Potency [5] | Potency [6] | Potency [7]

CC(C)c1ccccc1N
inactive: Potency [1] | Potency [2] | Potency [3] | Potency [4] | Potency [5] | Potency [6] | Potency [7]

C=CC(=C)CC/C=C(\C)CCC=C(C)C
inactive: activity, negative = cytotoxicity [1] 3.07% [at 19 µM] | activity change, negative = inhibition [2] 0.326% [at 19 µM] | viability change, negative = cytotoxic [3] 2.62% [at 15.8 µM] | activation [4] -1.16% [at 15.8 µM] | activation [5] -18.2% [at 15.8 µM] | activity change, negative = cytotoxicity [6] -8.98% [at 15.8 µM] | activity change, negative = cytotoxicity [7] -0.128% [at 19 µM]

CCC(C)C(=O)OC (stereo not drawn)
inactive: Potency [1] | Potency [2] | Potency [3] | Potency [4] | Potency [5] | Potency [6] | Potency [7]

CC(=O)OC1CCCCC1
inactive: Potency [1] | Potency [2] | Potency [3] | Potency [4] | Potency [5] | Potency [6] | Potency [7]

C[Si](C)O[Si](C)C
inactive: Potency [1] | Potency [2] | Potency [3] | Potency [4] | Potency [5] | Potency [6] | Potency [7]

CC1(C)C(=O)N(CO)C(=O)N1CO
inactive: Potency [1] | Potency [2] | Potency [3] | Potency [4] | Potency [5] | Potency [6] | Potency [7]

c1ccc2c(c1)CCC2
inactive: Potency [1] | Potency [2] | Potency [3] | Potency [4] | Potency [5] | Potency [6] | Potency [7]

O=S(=O)(O)c1cc(S(=O)(=O)O)c2ccc3c(S(=O)(=O)O)cc(S(=O)(=O)O)c4ccc1c2c43
inactive: activity, negative = cytotoxicity [1] 3.7% [at 19 µM] | activity change, negative = inhibition [2] 12.6% [at 19 µM] | viability change, negative = cytotoxic [3] -1.68% [at 15.8 µM] | activation [4] -3.16% [at 15.8 µM] | activation [5] -3.71% [at 15.8 µM] | activity change, negative = cytotoxicity [6] -4.37% [at 15.8 µM] | activity change, negative = cytotoxicity [7] 4.17% [at 19 µM]

CC(C)CCOCCC(C)C
inactive: Potency [1] | Potency [2] | Potency [3] | Potency [4] | Potency [5] | Potency [6] | Potency [7]

O=C1OC(=O)c2ccc3c4c(ccc1c24)C(=O)OC3=O
inactive: Potency [1] | Potency [2] | Potency [3] | Potency [4] | Potency [5] | Potency [6] | Potency [7]

Clc1cccnc1
inactive: Potency [1] | Potency [2] | Potency [3] | Potency [4] | Potency [5] | Potency [6] | Potency [7]

CC1=C(/C=C/C(C)=C/C=C/C(C)=C/C(=O)Nc2ccc(O)cc2)C(C)(C)CCC1
active: Potency [8] 14.2 µM and 10.7 µM | Potency [1] 31.4 µM and 13.3 µM | Potency [2] 19.8 µM and 8.41 µM | Potency [3] 44.8 µM | Potency [6] 35.6 µM and 12 µM

C=CC/C=C/C/C=C/C/C=C/C
inactive: Potency [1] | Potency [2] | Potency [3] | Potency [4] | Potency [5] | Potency [7]

CC1CNCC(C)O1 (stereo not drawn)
inactive: Potency [1] | Potency [2] | Potency [3] | Potency [4] | Potency [5] | Potency [6] | Potency [7]

C[C@H]1O[C@@H](O[C@H]2[C@@H](O)C[C@H](O[C@H]3[C@@H](O)C[C@H](O[C@H]4CC[C@@]5(C)[C@H](CC[C@@H]6[C@@H]5C[C@@H](O)[C@]5(C)[C@@H](C7=CC(=O)OC7)CC[C@]65O)C4)O[C@@H]3C)O[C@@H]2C)C[C@H](O)[C@@H]1O
inactive: Potency [4] | Potency [7]
30.7 µM (active) and inactive: Potency [1]
active: Potency [8] 21.9 nM and 13.6 nM | Potency [2] 4.33 µM and 8.54 µM

CCCCCCCCCCCCOC(=O)c1cc(O)c(O)c(O)c1
active: Potency [8] 43.5 µM and 24.5 µM | Potency [1] 2.42 µM and 4.86 µM | Potency [2] 2.16 µM and 2.17 µM | Potency [3] 43.5 µM and 38.9 µM | Potency [6] 27.4 µM and 34.7 µM

C=C(C)CCCC
inactive: Potency [1] | Potency [2] | Potency [3] | Potency [4] | Potency [5] | Potency [7]

CC1=CP(=O)(c2ccccc2)CC1 (stereo not drawn)
inactive: Potency [1] | Potency [2] | Potency [3] | Potency [4] | Potency [5] | Potency [7]

CCCC(C)CCC(C)=O (stereo not drawn)
inactive: Potency [1] | Potency [2] | Potency [3] | Potency [4] | Potency [5] | Potency [7]

Cc1cccc(N(C)C)c1
inactive: Potency [1] | Potency [2] | Potency [3] | Potency [4] | Potency [5] | Potency [6] | Potency [7]

CCCC(O)C(O)CO (stereo not drawn)
inactive: Potency [1] | Potency [2] | Potency [3] | Potency [4] | Potency [5] | Potency [7]

CCOCOCC
inactive: Potency [1] | Potency [2] | Potency [3] | Potency [4] | Potency [5] | Potency [7]

CCOC(OCC)C(=O)c1ccccc1
inactive: Potency [1] | Potency [2] | Potency [3] | Potency [4] | Potency [5] | Potency [6] | Potency [7]

Cc1cccc(C)n1
inactive: Potency [1] | Potency [2] | Potency [3] | Potency [4] | Potency [5] | Potency [6] | Potency [7]

Cc1ccc(O)cn1
inactive: Potency [1] | Potency [2] | Potency [3] | Potency [4] | Potency [5] | Potency [7]

CS(C)(=O)=O
inactive: Potency [1] | Potency [2] | Potency [3] | Potency [4] | Potency [5] | Potency [6] | Potency [7]

C/C=C/c1ccc(OC)c(OC)c1
inactive: Potency [1] | Potency [2] | Potency [3] | Potency [4] | Potency [5] | Potency [6] | Potency [7]

CCO[Si](C)(C)OCC
inactive: Potency [1] | Potency [2] | Potency [3] | Potency [4] | Potency [5] | Potency [7]

CCOCN(C(=O)CS(=O)(=O)O)c1c(C)cccc1CC
inactive: Potency [1] | Potency [2] | Potency [3] | Potency [4] | Potency [5] | Potency [6] | Potency [7]

CCCCOC(=O)C(C)CC (stereo not drawn)
inactive: Potency [8] | Potency [1] | Potency [2] | Potency [3] | Potency [4] | Potency [5] | Potency [6]

CCCCCCS
inactive: Potency [1] | Potency [2] | Potency [3] | Potency [4] | Potency [5] | Potency [7]

COc1cccc(OC)c1O
inactive: Potency [1] | Potency [2] | Potency [3] | Potency [4] | Potency [5] | Potency [7]

CCCCOCC
inactive: Potency [1] | Potency [2] | Potency [3] | Potency [4] | Potency [5] | Potency [6] | Potency [7]

OCCCCl
inactive: Potency [1] | Potency [2] | Potency [3] | Potency [4] | Potency [5] | Potency [7]

CC(=O)C=O
inactive: Potency [1] | Potency [2] | Potency [3] | Potency [4] | Potency [5] | Potency [7]

CCCCCCCCCCc1ccccc1
inactive: Potency [1] | Potency [2] | Potency [3] | Potency [4] | Potency [5] | Potency [6] | Potency [7]

CCOC(=O)CC(C)O (stereo not drawn)
inactive: Potency [1] | Potency [2] | Potency [3] | Potency [4] | Potency [5] | Potency [7]

COc1ccc(C#N)cc1
inactive: Potency [1] | Potency [2] | Potency [3] | Potency [4] | Potency [5] | Potency [6] | Potency [7]

O=CC1CC1
inactive: Potency [1] | Potency [2] | Potency [3] | Potency [4] | Potency [5] | Potency [6] | Potency [7]

COc1cccc(O)c1
inactive: Potency [1] | Potency [2] | Potency [3] | Potency [4] | Potency [5] | Potency [7]

CCc1c(Br)c(Br)c(Br)c(Br)c1Br
inactive: Potency [1] | Potency [2] | Potency [3] | Potency [4] | Potency [7]
active: Potency [5] 38.9 µM

OCCCc1cccnc1
inactive: Potency [1] | Potency [2] | Potency [3] | Potency [4] | Potency [5] | Potency [6] | Potency [7]

CC(C)(C)c1n[nH]c(=O)n(N)c1=O
inactive: Potency [1] | Potency [2] | Potency [3] | Potency [4] | Potency [5] | Potency [6] | Potency [7]

Cn1cccc1
inactive: Potency [1] | Potency [2] | Potency [3] | Potency [4] | Potency [5] | Potency [6] | Potency [7]
